In the supplement of paper PMC10849652:
The full data set covers some 8,800 targets. This sample favours those with a hit. About 0.5% of all pairs of compound and target were hits.

Key:
Test in all cases: log2 fold change, soluble protein after heating vs DMSO (PISA); higher = thermal stabilisation; K562 lysate, 10 uM; active = over 0.2 and 3.5 SD of the protein, either way, in both replicates (recomputed)
alvocidib = compound: CN1CC[C@H](c2c(O)cc(O)c3c(=O)cc(-c4ccccc4Cl)oc23)[C@H](O)C1 [alvocidib]
Outline: (§1)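 Thermal stability, expressed as log-two fold change relative to solvent controls, is given from duplicates. Crude K562 extract in PBS pH 7.4 with 1 mM MgCl2, at 1 mg/mL protein, was treated with 10 μM compound for 30 min and heated in aliquots for 3 min across 48°C-58°C. After pooling, adjustment to 0.5% NP-40 at 4°C and centrifugation at 21,000xg for 90 min, supernatant protein was measured by TMTpro 16plex LC-MS/MS with channel sums equalised.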

Tubastatin A = compound: CN1CCc2c(c3ccccc3n2Cc2ccc(C(=O)NO)cc2)C1 [Tubastatin A]
Outline: as §1

[1] = compound: CNC(=O)C1=CC=CC=C1NC2=NC(=NC=C2Cl)NC3=C(C=C(C=C3)N4CCOCC4)OC
Outline: as §1

defactinib = compound: CNC(=O)c1ccc(Nc2ncc(C(F)(F)F)c(NCc3nccnc3N(C)S(C)(=O)=O)n2)cc1 [defactinib]
Outline: as §1

[2] = compound: CNc1nc(-c2ccc3c(N)n[nH]c3c2)cc(N2C[C@@H](C(=O)NC3CCCCC3)CC[C@H]2C)n1
Outline: as §1

encorafenib = compound: COC(=O)N[C@@H](C)CNc1nccc(-c2cn(C(C)C)nc2-c2cc(Cl)cc(NS(C)(=O)=O)c2F)n1 [encorafenib]
Outline: as §1

[3] = compound: COC(=O)[C@H](CCSC)NC(=O)C1=C(C=C(C=C1)NC[C@H](CS)N)C2=CC=CC=C2
Outline: as §1

alisertib = compound: COc1cc(Nc2ncc3c(n2)-c2ccc(Cl)cc2C(c2c(F)cccc2OC)=NC3)ccc1C(=O)O [alisertib]
Outline: as §1

[4] = compound: COc1cc2nc(-c3cc(F)ccc3O)nc(N[C@@H]3CNC[C@H]3C(C)(C)O)c2cc1OC
Outline: as §1

gefitinib = compound: COc1cc2ncnc(Nc3ccc(F)c(Cl)c3)c2cc1OCCCN1CCOCC1 [gefitinib]
Outline: as §1

lapatinib = compound: CS(=O)(=O)CCNCc1ccc(-c2ccc3ncnc(Nc4ccc(OCc5cccc(F)c5)c(Cl)c4)c3c2)o1 [lapatinib]
Outline: as §1

pictilisib = compound: CS(=O)(=O)N1CCN(Cc2cc3nc(-c4cccc5[nH]ncc45)nc(N4CCOCC4)c3s2)CC1 [pictilisib]
Outline: as §1

crizotinib = compound: C[C@@H](Oc1cc(-c2cnn(C3CCNCC3)c2)cnc1N)c1c(Cl)ccc(F)c1Cl [crizotinib]
Outline: as §1

[5] = compound: C[C@H](C1=CC=C(C=C1)C(=O)NC2=C3C=CNC3=NC=C2)N
Outline: as §1

duvelisib = compound: C[C@H](Nc1ncnc2nc[nH]c12)c1cc2cccc(Cl)c2c(=O)n1-c1ccccc1 [duvelisib]
Outline: as §1

gandotinib = compound: Cc1cc(Nc2cc(CN3CCOCC3)c3nc(C)c(Cc4ccc(Cl)cc4F)n3n2)n[nH]1 [gandotinib]
Outline: as §1

tozasertib = compound: Cc1cc(Nc2cc(N3CCN(C)CC3)nc(Sc3ccc(NC(=O)C4CC4)cc3)n2)n[nH]1 [tozasertib]
Outline: as §1

doramapimod = compound: Cc1ccc(-n2nc(C(C)(C)C)cc2NC(=O)Nc2ccc(OCCN3CCOCC3)c3ccccc23)cc1 [doramapimod]
Outline: as §1

bafetinib = compound: Cc1ccc(NC(=O)c2ccc(CN3CC[C@H](N(C)C)C3)c(C(F)(F)F)c2)cc1Nc1nccc(-c2cncnc2)n1 [bafetinib]
Outline: as §1

[6] = compound: Cc1cccc(CC(=O)N2CCc3c2ccc(-c2cn(C)c4ncnc(N)c24)c3F)n1
Outline: as §1

Measured: log2 fold change

NDUFA4 (UniProt O00483)
active: gandotinib -0.294
inactive: alvocidib 0.022 | Tubastatin A 0.055 | [1] 0.054 | defactinib 0.143 | [2] 0.004 | encorafenib 0.028 | [3] 0.009 | alisertib 0.055 | [4] -0.079 | gefitinib -0.133 | lapatinib 0.124 | pictilisib 0.017 | crizotinib 0.02 | [5] 0.009 | duvelisib 0.059 | tozasertib -0.01 | doramapimod 0.02 | bafetinib 0 | [6] -0.026

MYCBP2 (UniProt O75592)
Chain of UniProt O75592 (O75592 whole entry, looked up): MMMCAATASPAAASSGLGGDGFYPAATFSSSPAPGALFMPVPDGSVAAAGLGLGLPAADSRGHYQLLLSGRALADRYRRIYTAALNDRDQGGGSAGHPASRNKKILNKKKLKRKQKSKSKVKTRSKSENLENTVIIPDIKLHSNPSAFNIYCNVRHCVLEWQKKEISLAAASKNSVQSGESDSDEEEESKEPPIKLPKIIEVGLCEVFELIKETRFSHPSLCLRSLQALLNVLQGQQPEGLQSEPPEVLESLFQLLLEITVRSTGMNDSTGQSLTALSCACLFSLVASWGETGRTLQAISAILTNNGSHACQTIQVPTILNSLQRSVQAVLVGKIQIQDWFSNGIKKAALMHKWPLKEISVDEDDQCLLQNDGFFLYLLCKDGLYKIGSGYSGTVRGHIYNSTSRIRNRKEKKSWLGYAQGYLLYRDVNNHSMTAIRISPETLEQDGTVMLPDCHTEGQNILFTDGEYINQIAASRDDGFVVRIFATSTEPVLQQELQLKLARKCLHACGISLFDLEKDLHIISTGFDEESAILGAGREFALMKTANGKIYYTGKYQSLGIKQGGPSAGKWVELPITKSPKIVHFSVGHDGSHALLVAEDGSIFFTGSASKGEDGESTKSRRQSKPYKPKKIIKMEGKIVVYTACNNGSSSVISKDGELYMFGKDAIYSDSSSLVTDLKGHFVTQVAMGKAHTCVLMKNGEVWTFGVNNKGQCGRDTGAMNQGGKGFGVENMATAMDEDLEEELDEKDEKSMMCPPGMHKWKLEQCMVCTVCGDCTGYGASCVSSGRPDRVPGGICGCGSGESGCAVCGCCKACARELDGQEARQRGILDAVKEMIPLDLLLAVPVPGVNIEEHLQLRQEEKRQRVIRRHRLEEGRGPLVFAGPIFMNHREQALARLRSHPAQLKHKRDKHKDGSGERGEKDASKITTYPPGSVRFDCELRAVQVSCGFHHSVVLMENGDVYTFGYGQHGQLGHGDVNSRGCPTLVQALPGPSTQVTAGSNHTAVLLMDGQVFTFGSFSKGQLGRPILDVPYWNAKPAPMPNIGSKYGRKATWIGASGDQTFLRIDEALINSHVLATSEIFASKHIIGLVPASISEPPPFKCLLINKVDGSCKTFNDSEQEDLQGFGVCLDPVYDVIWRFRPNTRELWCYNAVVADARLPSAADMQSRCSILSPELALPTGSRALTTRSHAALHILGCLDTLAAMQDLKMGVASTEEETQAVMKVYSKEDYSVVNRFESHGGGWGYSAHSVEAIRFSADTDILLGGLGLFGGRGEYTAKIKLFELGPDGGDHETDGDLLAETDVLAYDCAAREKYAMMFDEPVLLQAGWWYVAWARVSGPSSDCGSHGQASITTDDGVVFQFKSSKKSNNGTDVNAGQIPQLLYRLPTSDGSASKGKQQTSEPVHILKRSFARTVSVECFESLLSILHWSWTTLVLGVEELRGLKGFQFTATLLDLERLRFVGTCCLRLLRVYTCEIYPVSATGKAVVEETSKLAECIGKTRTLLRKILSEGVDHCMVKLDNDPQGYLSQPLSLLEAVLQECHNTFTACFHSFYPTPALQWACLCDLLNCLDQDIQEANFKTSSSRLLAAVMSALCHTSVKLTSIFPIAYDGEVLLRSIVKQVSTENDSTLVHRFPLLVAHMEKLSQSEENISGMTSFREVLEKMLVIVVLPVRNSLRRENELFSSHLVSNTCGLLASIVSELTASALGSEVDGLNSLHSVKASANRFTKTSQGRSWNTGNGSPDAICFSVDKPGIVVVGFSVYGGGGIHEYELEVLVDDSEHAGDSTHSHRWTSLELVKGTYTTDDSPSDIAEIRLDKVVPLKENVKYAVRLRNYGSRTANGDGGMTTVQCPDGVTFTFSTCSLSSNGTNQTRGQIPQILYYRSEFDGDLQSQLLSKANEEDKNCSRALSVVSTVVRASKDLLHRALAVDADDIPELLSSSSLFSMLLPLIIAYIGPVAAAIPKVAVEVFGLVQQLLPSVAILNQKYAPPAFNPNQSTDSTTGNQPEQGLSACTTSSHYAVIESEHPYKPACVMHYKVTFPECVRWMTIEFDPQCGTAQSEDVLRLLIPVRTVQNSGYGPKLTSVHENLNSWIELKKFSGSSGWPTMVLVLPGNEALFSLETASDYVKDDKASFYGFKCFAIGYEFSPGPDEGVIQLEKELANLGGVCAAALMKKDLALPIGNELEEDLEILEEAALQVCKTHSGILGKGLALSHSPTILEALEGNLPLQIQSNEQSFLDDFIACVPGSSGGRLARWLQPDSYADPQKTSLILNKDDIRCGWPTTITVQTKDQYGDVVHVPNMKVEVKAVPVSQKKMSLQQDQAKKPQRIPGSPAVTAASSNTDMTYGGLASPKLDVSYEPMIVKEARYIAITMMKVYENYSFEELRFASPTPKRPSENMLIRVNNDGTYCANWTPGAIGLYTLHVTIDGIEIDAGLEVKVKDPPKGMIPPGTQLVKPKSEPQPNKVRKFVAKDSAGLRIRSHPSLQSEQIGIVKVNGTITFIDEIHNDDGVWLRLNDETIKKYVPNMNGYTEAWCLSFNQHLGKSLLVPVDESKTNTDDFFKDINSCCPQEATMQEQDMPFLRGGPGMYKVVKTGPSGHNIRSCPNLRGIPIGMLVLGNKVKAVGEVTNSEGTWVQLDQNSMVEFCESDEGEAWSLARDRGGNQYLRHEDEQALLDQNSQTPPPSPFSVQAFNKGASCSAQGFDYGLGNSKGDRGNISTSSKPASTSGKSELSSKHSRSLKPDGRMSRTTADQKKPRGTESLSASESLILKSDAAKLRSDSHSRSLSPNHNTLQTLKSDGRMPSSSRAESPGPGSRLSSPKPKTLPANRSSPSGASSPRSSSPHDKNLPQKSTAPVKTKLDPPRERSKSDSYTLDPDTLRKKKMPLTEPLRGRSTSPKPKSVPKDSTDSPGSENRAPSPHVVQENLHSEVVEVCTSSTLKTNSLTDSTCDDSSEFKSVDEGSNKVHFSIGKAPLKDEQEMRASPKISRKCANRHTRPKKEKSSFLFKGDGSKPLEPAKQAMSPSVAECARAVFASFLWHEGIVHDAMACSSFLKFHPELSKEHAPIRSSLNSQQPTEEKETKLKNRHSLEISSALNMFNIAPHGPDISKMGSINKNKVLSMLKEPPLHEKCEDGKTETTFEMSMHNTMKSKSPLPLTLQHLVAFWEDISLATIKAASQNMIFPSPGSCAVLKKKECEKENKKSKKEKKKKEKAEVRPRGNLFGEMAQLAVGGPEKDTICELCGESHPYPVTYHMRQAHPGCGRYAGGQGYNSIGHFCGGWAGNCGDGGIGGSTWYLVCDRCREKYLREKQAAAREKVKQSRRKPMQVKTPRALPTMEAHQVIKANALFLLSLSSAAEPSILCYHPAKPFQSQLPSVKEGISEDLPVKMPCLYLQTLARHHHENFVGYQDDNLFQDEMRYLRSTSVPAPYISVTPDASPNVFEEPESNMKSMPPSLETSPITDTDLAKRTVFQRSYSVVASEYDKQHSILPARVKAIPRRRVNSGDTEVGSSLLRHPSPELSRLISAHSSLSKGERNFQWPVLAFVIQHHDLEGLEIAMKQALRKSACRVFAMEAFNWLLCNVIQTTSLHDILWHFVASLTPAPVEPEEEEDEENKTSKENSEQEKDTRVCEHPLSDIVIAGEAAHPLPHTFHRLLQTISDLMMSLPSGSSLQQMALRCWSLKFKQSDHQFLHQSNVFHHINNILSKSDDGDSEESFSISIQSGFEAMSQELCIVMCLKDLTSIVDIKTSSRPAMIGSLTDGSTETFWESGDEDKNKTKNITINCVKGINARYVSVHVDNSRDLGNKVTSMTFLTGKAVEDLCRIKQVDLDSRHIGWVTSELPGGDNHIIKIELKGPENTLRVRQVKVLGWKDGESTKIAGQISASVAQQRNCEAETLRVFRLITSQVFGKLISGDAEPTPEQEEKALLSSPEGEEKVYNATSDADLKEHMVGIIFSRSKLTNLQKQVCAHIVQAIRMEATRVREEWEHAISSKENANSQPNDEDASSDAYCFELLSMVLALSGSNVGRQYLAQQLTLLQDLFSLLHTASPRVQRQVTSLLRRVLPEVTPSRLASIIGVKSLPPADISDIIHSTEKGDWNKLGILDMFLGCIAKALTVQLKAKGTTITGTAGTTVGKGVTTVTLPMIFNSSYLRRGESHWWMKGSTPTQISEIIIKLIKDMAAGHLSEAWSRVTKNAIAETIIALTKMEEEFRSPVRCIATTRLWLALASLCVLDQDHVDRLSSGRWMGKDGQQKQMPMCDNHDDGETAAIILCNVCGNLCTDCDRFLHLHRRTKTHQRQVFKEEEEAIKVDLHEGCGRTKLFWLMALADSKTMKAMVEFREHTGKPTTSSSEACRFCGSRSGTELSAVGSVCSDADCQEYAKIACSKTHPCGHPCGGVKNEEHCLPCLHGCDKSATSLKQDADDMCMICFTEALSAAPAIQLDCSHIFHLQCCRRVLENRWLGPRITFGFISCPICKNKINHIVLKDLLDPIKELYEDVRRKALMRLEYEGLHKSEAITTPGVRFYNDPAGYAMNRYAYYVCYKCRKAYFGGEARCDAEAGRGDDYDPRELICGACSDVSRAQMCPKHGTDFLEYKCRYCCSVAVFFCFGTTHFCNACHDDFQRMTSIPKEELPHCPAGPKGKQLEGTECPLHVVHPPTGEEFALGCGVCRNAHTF
inactive: alvocidib -0.046 | Tubastatin A -0.098 | [1] 0.024 | defactinib 0.019 | [2] 0.003 | encorafenib 0.055 | [3] -0.015 | alisertib 0.007 | [4] 0.032 | gefitinib -0.004 | lapatinib -0.042 | pictilisib -0.026 | crizotinib -0.07 | [5] -0.028 | duvelisib 0.023 | gandotinib 0.054 | tozasertib 0.023 | doramapimod 0.016 | bafetinib -0.004 | [6] 0.114

NBEAL2 (UniProt Q6ZNJ1)
inactive: alvocidib 0.031 | Tubastatin A -0.141 | [1] -0.005 | defactinib 0.022 | [2] 0.033 | encorafenib 0.003 | [3] -0.029 | alisertib -0.053 | [4] -0.009 | gefitinib 0.01 | lapatinib -0.065 | pictilisib -0.016 | crizotinib -0.069 | [5] -0.006 | duvelisib 0.04 | gandotinib -0.157 | tozasertib 0.02 | doramapimod 0.008 | bafetinib -0.056 | [6] 0.072

PAK4 (UniProt O96013)
inactive: alvocidib -0.019 | Tubastatin A -0.038 | [1] 0.27 | defactinib 0.441 | [2] -0.021 | encorafenib -0.173 | [3] -0.057 | alisertib 0.002 | [4] 0.241 | gefitinib -0.027 | lapatinib -0.147 | pictilisib 0.139 | crizotinib 0.037 | [5] 0.163 | duvelisib 0.05 | tozasertib 0.18 | doramapimod -0.236 | bafetinib -0.011 | [6] -0.12
active: gandotinib 0.709

MSI2 (UniProt Q96DH6)
active: doramapimod -0.23
inactive: alvocidib 0.035 | Tubastatin A -0.082 | [1] -0.04 | defactinib 0.076 | [2] -0.012 | encorafenib 0.144 | [3] -0.023 | alisertib 0.026 | [4] -0.012 | gefitinib -0.031 | lapatinib 0 | pictilisib -0.057 | crizotinib 0.036 | [5] 0.024 | duvelisib -0.052 | gandotinib -0.031 | tozasertib 0.01 | bafetinib -0.066 | [6] 0.07

NMT1 (UniProt P30419)
inactive: alvocidib 0.021 | Tubastatin A 0.001 | [1] 0.001 | defactinib 0.031 | [2] 0.011 | encorafenib -0.001 | [3] 0.087 | alisertib -0.005 | [4] 0.007 | gefitinib -0.006 | lapatinib 0.02 | pictilisib 0.005 | crizotinib -0.006 | [5] 0.016 | duvelisib -0.023 | gandotinib -0.021 | tozasertib 0.012 | doramapimod -0.015 | bafetinib 0.09 | [6] -0.034

NEXN (UniProt Q0ZGT2)
inactive: alvocidib -0.102 | Tubastatin A -0.049 | [1] 0.026 | defactinib 0.134 | [2] 0.158 | encorafenib -0.096 | [3] 0.044 | alisertib 0.004 | [4] -0.086 | gefitinib 0.092 | lapatinib 0.066 | pictilisib -0.137 | [5] -0.239 | duvelisib -0.088 | gandotinib 0.172 | tozasertib -0.237 | bafetinib 0.043 | [6] 0.198

NCK1 (UniProt P16333)
inactive: alvocidib 0 | Tubastatin A -0.097 | [1] 0.023 | defactinib -0.02 | [2] -0.008 | encorafenib 0.008 | [3] -0.068 | alisertib -0.003 | [4] -0.007 | gefitinib 0.026 | lapatinib 0.025 | pictilisib 0 | crizotinib -0.024 | [5] 0.065 | duvelisib 0.014 | gandotinib -0.051 | tozasertib 0.005 | doramapimod 0.03 | bafetinib -0.033 | [6] -0.024

MYH11 isoform 2 (UniProt P35749)
active: [5] 0.279
inactive: alvocidib -0.042 | Tubastatin A -0.069 | [1] -0.028 | defactinib -0.083 | [2] 0.031 | encorafenib -0.002 | [3] 0.07 | alisertib 0.002 | [4] -0.005 | gefitinib 0.031 | lapatinib 0.075 | pictilisib -0.002 | crizotinib 0.054 | duvelisib 0.055 | gandotinib -0.004 | tozasertib 0.031 | doramapimod -0.044 | bafetinib 0.303 | [6] -0.018

NUCB2 (UniProt P80303)
active: [5] 0.253
inactive: alvocidib 0.061 | Tubastatin A 0.036 | [1] 0.007 | defactinib -0.039 | [2] 0.005 | encorafenib 0.001 | [3] -0.027 | alisertib 0.003 | [4] 0.014 | gefitinib 0.004 | lapatinib -0.006 | pictilisib -0.006 | crizotinib 0.041 | duvelisib 0.008 | gandotinib -0.044 | tozasertib 0.003 | doramapimod -0.024 | bafetinib -0.022 | [6] -0.126

PAFAH1B3 (UniProt Q15102)
active: [3] 0.212
inactive: alvocidib 0.005 | Tubastatin A -0.067 | [1] 0.019 | defactinib 0.065 | [2] -0.017 | encorafenib -0.016 | alisertib 0.058 | [4] -0.022 | gefitinib -0.02 | lapatinib -0.034 | pictilisib -0.024 | crizotinib -0.01 | [5] -0.016 | duvelisib -0.024 | gandotinib -0.001 | tozasertib 0.054 | doramapimod 0 | bafetinib 0.048 | [6] -0.001

NCAPH (UniProt Q15003)
inactive: alvocidib 0.007 | Tubastatin A -0.089 | [1] 0.008 | defactinib 0.015 | [2] 0.023 | encorafenib 0.013 | [3] 0.063 | alisertib 0.015 | [4] 0.018 | gefitinib 0.006 | lapatinib -0.012 | pictilisib 0.005 | crizotinib -0.019 | [5] -0.015 | duvelisib 0.046 | gandotinib -0.101 | tozasertib 0 | doramapimod 0.036 | bafetinib -0.013 | [6] 0.028

NCAPG (UniProt Q9BPX3)
inactive: alvocidib 0.003 | Tubastatin A -0.113 | [1] 0.011 | defactinib 0.024 | [2] 0.01 | encorafenib -0.01 | [3] 0.094 | alisertib 0.007 | [4] -0.01 | gefitinib 0.003 | lapatinib -0.029 | pictilisib 0 | crizotinib -0.074 | [5] -0.028 | duvelisib -0.007 | gandotinib -0.094 | tozasertib -0.011 | doramapimod 0.026 | bafetinib -0.035 | [6] 0.011

PANK4 (UniProt Q9NVE7)
active: [3] 0.498
inactive: alvocidib -0.009 | Tubastatin A -0.117 | [1] 0.018 | defactinib 0.01 | [2] 0.019 | encorafenib -0.011 | alisertib -0.028 | [4] 0.013 | gefitinib -0.017 | lapatinib -0.019 | pictilisib -0.037 | crizotinib -0.052 | [5] -0.049 | duvelisib -0.009 | gandotinib 0.125 | tozasertib 0.001 | doramapimod -0.001 | bafetinib -0.06 | [6] 0.022

NELFA (UniProt Q9H3P2)
Chain of UniProt Q9H3P2 (Q9H3P2 whole entry, looked up): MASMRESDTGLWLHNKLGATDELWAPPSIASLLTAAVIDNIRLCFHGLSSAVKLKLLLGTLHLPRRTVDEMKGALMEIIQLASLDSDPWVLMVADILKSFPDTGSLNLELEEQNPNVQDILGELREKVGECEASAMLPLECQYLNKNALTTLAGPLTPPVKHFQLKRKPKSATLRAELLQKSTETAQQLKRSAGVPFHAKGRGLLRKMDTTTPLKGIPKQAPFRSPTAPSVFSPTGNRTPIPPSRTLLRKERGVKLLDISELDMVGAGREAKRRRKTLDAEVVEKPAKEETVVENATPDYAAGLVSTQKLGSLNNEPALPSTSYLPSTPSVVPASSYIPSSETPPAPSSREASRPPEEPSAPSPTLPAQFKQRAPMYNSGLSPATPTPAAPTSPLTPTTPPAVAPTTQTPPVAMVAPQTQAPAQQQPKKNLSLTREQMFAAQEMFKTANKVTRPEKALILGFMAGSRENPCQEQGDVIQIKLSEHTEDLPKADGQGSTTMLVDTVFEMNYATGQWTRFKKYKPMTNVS
inactive: alvocidib 0.036 | Tubastatin A -0.139 | [1] 0.022 | defactinib 0.056 | [2] 0.051 | encorafenib 0 | [3] 0.025 | alisertib 0.006 | [4] -0.006 | gefitinib -0.015 | lapatinib -0.031 | pictilisib 0.021 | crizotinib 0.018 | [5] 0.06 | duvelisib -0.018 | gandotinib -0.079 | tozasertib 0.048 | doramapimod 0.022 | bafetinib -0.048 | [6] -0.003
